{"source": "PubChem BioAssay (EPA / NIEHS)", "note": "Active and inactive are the calls of the source. Rule for the calls: active = hit-call score of the fitted dose curve at least 0.9, where 1 is the maximum; inactive = score below 0.9.", "data": [{"test": "ATG_CRE_CIS: Attagene CIS-FACTORIAL HepG2 Assay for human cAMP Responsive Element (CRE) binding protein 3 (AID 2282926)", "details": "HepG2 CRE cis-reporter, Attagene multiplexed mRNA; actives raise or lower the signal", "description": "ATG_CIS is a cell-based, multiplexed-readout assay that uses HepG2, a human liver cell line, with measurements taken at 24 hours after chemical dosing in a 24-well plate.ATG_CRE_CIS is one of 52 assay component(s) measured or calculated from the ATG_CIS assay. It is designed to make measurements of mRNA induction, a form of inducible reporter, as detected with fluorescence intensity signals by Reverse transcription polymerase chain reaction (RT-PCR) and Capillary electrophoresis technology.Data from the assay component ATG_CRE_CIS was analyzed into 1 assay endpoint. This assay endpoint, ATG_CRE_CIS, was analyzed with bidirectional fitting relative to DMSO as the negative control and baseline of activity. Using a type of inducible reporter, measures of mRNA for gain or loss-of-signal activity can be used to understand the reporter gene at the transcription factor-level as they relate to the gene CREB3. Furthermore, this assay endpoint can be referred to as a primary readout, because this assay has produced multiple assay endpoints where this one serves a reporter gene function. To generalize the intended target to other relatable targets, this assay endpoint is annotated to the dna binding intended target family, where the subfamily is basic leucine zipper.\nHuman liver HepG2 cells are transiently transfected with multiple reporter transcription units (MRTUs) in 6-well plates using FuGene 6 reagent (Roche; 3 ml FuGene/1 mg DNA). The MRTU constructs are regulated by a cis-regulating element (promoter). […] A major difference between the CIS and TRANS system is that in CIS activities of endogenous TFs are measured, whereas the TRANS assay evaluates changes in activities of exogenous, chimeric NR-Gal4 proteins. […] At the end of 24 hour incubation, total RNA was isolated using TriZol reagent (Invitrogen). The isolated RNA is then reverse-transcribed using oligo(dT) primer and Mo-MLV reverse transcriptase (Invitrogen) with DNAse I (Ambion) treatment for 30 min. The one-tenth of the produced cDNA was amplified by PCR using Taq DNA polymerase (Invitrogen) and two reporter sequence-specific primers. The PCR products were fluorescently labeled by primer extension with 6-arboxyfluorescein (6-FAM) 5'-labeled reporter sequence-specific primer (2 min at 95 C, 20 s at 68 C and 10 min at 72 C) and these products were digested with 5U of HpaI (New England Biolabs) for 2h at 37 C. The fragments were purified using Qiaquick PCR columns (Qiagen), analyzed on an ABI 3130xL genetic analyzer (Applied Biosystems) with peak positions identified by using a set of X-rhodamine (ROX)-labeled MapMarker1000 molecular weight standards (BioVentures). The raw capillary electrophoresis data was processed using Attagraph software (Attagene).", "values": [{"smiles": "O=C1Nc2ccc(Cl)cc2C(c2ccccc2)=NC1O", "note": "(stereo not given)", "outcome": "inactive"}, {"smiles": "N#Cc1cc(I)c(O)c(I)c1", "outcome": "inactive"}, {"smiles": "BrCBr", "outcome": "inactive"}, {"smiles": "CC(C)[C@@H](C(=O)O[C@@H](C#N)c1cccc(Oc2ccccc2)c1)c1ccc(Cl)cc1", "outcome": "inactive"}, {"smiles": "SCc1ccco1", "outcome": "inactive"}, {"smiles": "Cc1ncc(C[n+]2csc(CCO)c2C)c(N)n1", "outcome": "inactive"}, {"smiles": "C=CCN(CC=C)C(=O)C(Cl)Cl", "outcome": "inactive"}, {"smiles": "CN(N=O)c1ccccc1", "outcome": "inactive"}, {"smiles": "Oc1ccc(Cl)cc1", "outcome": "inactive"}, {"smiles": "CC1(C)CC(=O)CC(C)(C)N1[O]", "outcome": "inactive"}, {"smiles": "CC(C)(Cl)Cl", "outcome": "inactive"}, {"smiles": "Nc1cc(Cl)cc(Cl)c1", "outcome": "inactive"}, {"smiles": "O=P(O)(Oc1ccccc1)Oc1ccccc1", "outcome": "inactive"}, {"smiles": "CC1CCC(=O)O1", "note": "(stereo not given)", "outcome": "inactive"}, {"smiles": "COc1cc(OC)nc(Oc2cccc(Oc3nc(OC)cc(OC)n3)c2C(=O)O)n1", "outcome": "inactive"}, {"smiles": "O=P1(NCCCl)OCCCN1CCCl", "note": "(stereo not given)", "outcome": "inactive"}, {"smiles": "COC(=O)c1ccccc1S(=O)(=O)NC(=O)Nc1nc(C)cc(C)n1", "outcome": "inactive"}, {"smiles": "CCCOC(=O)c1ccccc1C(=O)OCCC", "outcome": "inactive"}, {"smiles": "O=c1c2ccccc2c(=O)c2c1cc(Cl)c1[nH]c3c([nH]c12)c(Cl)cc1c(=O)c2ccccc2c(=O)c13", "outcome": "inactive"}, {"smiles": "O=C=Nc1ccccc1", "outcome": "inactive"}, {"smiles": "COc1ncc(F)c2nc(S(=O)(=O)Nc3c(F)cccc3F)nn12", "outcome": "inactive"}, {"smiles": "[Cl][Sb]([Cl])[Cl]", "outcome": "inactive"}, {"smiles": "CCCCOC(=O)CCC(=O)OCCCC", "outcome": "inactive"}, {"smiles": "CCN(CC)C(=S)S", "outcome": "inactive"}, {"smiles": "CCOC(=O)N(C)N=O", "outcome": "inactive"}, {"smiles": "O=[N+]([O-])C=Cc1ccccc1", "AC50": "20 µM (active)"}, {"smiles": "Clc1ccc(-c2ccccc2)cc1", "outcome": "inactive"}, {"smiles": "Nc1ccccc1C(=O)Oc1ccc2ccccc2c1", "outcome": "inactive"}, {"smiles": "COc1cc(OC)c(OC)cc1C=O", "outcome": "inactive"}, {"smiles": "N#CC(c1ccccc1)c1ccccc1", "outcome": "inactive"}, {"smiles": "CC(C)(C)C(=O)CCl", "outcome": "inactive"}, {"smiles": "O=C(O)CCCc1ccc(N(CCCl)CCCl)cc1", "outcome": "inactive"}, {"smiles": "CCCC=NO", "outcome": "inactive"}, {"smiles": "Nc1ccc(Cl)c(Cl)c1", "outcome": "inactive"}, {"smiles": "O=C(NCNC(=O)NC1C(=O)NC(=O)N1CO)NC1C(=O)NC(=O)N1CO", "note": "(stereo not given)", "outcome": "inactive"}, {"smiles": "CN(C)CCC#N", "outcome": "inactive"}, {"smiles": "CCC(C)c1cc([N+](=O)[O-])cc([N+](=O)[O-])c1OC(=O)C=C(C)C", "note": "(stereo not given)", "outcome": "inactive"}, {"smiles": "C=Cc1cccc(CCl)c1", "outcome": "inactive"}, {"smiles": "CC1(C)C(=O)NC(=O)NC1=O", "outcome": "inactive"}, {"smiles": "ClCCCCCCCl", "outcome": "inactive"}]}]}
